High-throughput results from PubChem BioAssay.
BAZ2B inh – qHTS Assay for Inhibitors of BAZ2B; Bromodomain adjacent to zinc finger domain protein 2B (Homo sapiens), Q9UIF8; AlphaScreen BAZ2B-H3K14Ac peptide displacement; Potency, µM (highest dose often 114 µM), for the others: top-dose activity change, negative = inhibition, actives largely listed as inhibitors; 360,000 compounds, 4.4% hits; also: potency is read from the fitted curve at half-maximal effect; % is scaled to controls: 0 for no effect and ±100 for the full control effect; nearly all actives have a fitted effect of over 60% in size
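AlphaScreen displacement: compounds (up to 110uM) incubated 30 min at room temperature with a preformed 50 nM BAZ2B/50 nM biotinylated H3K14Ac peptide complex in PBS pH 7.4 with Tween-20. Donor and acceptor beads at 10 ug/mL final added, 20 min light-protected before reading.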
PI5P4K alpha inh – qHTS for Inhibitors of phosphatidylinositol 5-phosphate 4-kinase (PI5P4K); PI5P4Kalpha enzyme, ADP-Glo luminescence, 60 min; active compounds read low; max response, %; 330,000 compounds, 1.2% hits; active = max response of -50% or lower; inconclusive = between -30% and -50%; inactive = -30% or higher; also: value at the top dose of about 77 µM; % is scaled to controls: 0 for no effect and ±100 for the full control effect
Target sequence (P48426 whole entry, looked up): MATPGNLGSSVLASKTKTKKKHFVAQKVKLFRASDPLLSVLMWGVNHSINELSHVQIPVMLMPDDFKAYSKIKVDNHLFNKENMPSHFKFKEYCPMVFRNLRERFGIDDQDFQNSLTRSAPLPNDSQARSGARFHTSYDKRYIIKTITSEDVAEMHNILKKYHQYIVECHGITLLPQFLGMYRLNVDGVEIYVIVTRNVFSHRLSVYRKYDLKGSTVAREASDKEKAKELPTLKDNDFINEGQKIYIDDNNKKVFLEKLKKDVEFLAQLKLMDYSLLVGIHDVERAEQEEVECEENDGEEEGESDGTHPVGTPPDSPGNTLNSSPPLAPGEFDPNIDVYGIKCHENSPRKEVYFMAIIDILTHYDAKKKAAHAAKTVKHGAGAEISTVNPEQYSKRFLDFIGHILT
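Enzyme plus substrate dispensed, test compounds pinned in, then ATP (5 microM final) added. After 60 min at RT, ADP-Glo reagent 1 for 45 min and reagent 2 for 30 min preceded luminescence imaging.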
G9a inh – qHTS Assay for Inhibitors of Histone Lysine Methyltransferase G9a. G9a H3K9 monomethylation, AlphaScreen, 2 h. Potency, µM (series often up to 102 µM), without a hit: at the highest dose activity, negative = inhibition, usual class: inhibitors. 350,000 compounds, 8.8% hits. AID 504332, 2011; also: potency is read from the fitted curve at half-maximal effect; % is scaled to controls: 0 for no effect and ±100 for the full control effect; nearly all actives have a fitted effect of over 75% in size
Target sequence (Q96KQ7 913-1193 limits assumed): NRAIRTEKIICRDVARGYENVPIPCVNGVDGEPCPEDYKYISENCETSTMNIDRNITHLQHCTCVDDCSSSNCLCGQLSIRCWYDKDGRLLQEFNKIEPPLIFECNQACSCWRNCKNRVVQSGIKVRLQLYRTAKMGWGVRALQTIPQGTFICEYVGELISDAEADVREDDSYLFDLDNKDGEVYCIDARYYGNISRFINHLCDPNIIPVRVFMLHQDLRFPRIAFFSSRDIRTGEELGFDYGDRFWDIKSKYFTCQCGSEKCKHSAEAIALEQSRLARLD
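G9a (20 nM) preincubated 15 min RT with compounds, then 500 nM biotinylated H3K9 peptide and 20 uM SAM added; 2 h RT reaction. Monomethyl-H3K9 product detected by AlphaScreen with anti-H3K9me1 antibody, streptavidin donor and anti-rabbit IgG acceptor beads.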
JMJD2A Tudor inh – qHTS Assay for Inhibitors of JMJD2A-Tudor Domain. Potency, µM (doses to about 114 µM), inactives show at the highest dose activity change, negative = inhibition, actives largely listed as inhibitors. AlphaScreen JMJD2A-Tudor / H3K4me3 peptide binding. AID 504339, 2011. 390,000 compounds, 4.4% hits. Lysine-specific demethylase 4A (Homo sapiens), O75164; also: potency is read from the fitted curve at half-maximal effect; % is scaled to controls: 0 for no effect and ±100 for the full control effect; nearly all actives have a fitted effect of over 50% in size
PLK1 PBD block – qHTS for Inhibitors of PLK1-PDB (polo-like kinase 1 - polo-box domain): Primary Screen | Serine/threonine-protein kinase PLK1 (Homo sapiens), P53350 | Plk1 PBD binding of FITC phosphopeptide, fluorescence polarization | Potency, µM, inactives show max response, negative = inhibition, most hits filed as inhibitors | 360,000 compounds, 2.8% hits; also: potency is read from the fitted curve at half-maximal effect; series mostly up to about 57 µM; % is scaled to controls: 0 for no effect and ±100 for the full control effect; nearly all actives have a fitted effect of over 65% in size
HP1b binding inh – HTS for Inhibitors of HP1-beta Chromodomain Interactions with Methylated Histone Tails; AlphaScreen HP1-beta / biotin-H3K9me3 peptide binding; Potency, µM (highest dose often 114 µM), without a hit: at the highest dose activity change, negative = inhibition, hits mostly inhibitors; 390,000 compounds, 0.56% hits; also: potency is read from the fitted curve at half-maximal effect; nearly all actives have a fitted effect of over 70% in size
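Compound inhibition of the preformed complex between 50 nM HP1-beta and 50 nM biotinylated H3K9me3 peptide was read by AlphaScreen. Buffer was PBS pH 7.4 with 0.01% Tween-20. Incubations ran 30 min at room temperature, with 10 ug/mL donor/acceptor beads.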
Starred values were filed as active, the others as inactive; u = inconclusive; x = no result shown; [ ] = dose if it differs, or a comment. Shown are actives, neighbours in structure and some others; about 12% of the full set was active somewhere. Unless noted, calls follow the shape of the dose curve; as a rule, active = well fitted curve in the direction sought with a large enough effect; inconclusive = small, poorly fitted or top-dose-only effect, or another doubt; inactive = no such curve, though single readings can be large; an effect the other way counts as inactive or inconclusive.

SMILES	BAZ2B inh	PI5P4K alpha inh	G9a inh	JMJD2A Tudor inh	PLK1 PBD block	HP1b binding inh
Cc1c([N+](=O)[O-])c2ccc(O)cc2n1-c1ccccc1	-5%	-3	-29%	-10%	1%	28%
Cc1ccc(C(=O)/C=C/c2ccc(-c3ccc(C)cc3)o2)cc1	-34%	-24	u	79µM*	-24%	-25%
Nc1cc(Cl)nc(N/N=C/c2c(O)ccc3ccccc23)n1	2%	-4	-19%[59 µM]	-12%	-21%	18%
Cc1ccc(S(=O)(=O)Nc2nc3ccccc3nc2Nc2cccc(S(=O)(=O)N3CCCC3)c2)cc1	-26%	0	19%[12.7 µM]	-6%[11.4 µM]	27µM*	41%
O=C(Cc1ccccc1)Nc1ccccc1N1CCCC1	-35%	1	56µM*	-30%	-6%	12%
CC1(OC(=O)CCc2ccccc2)C(=O)C=C2C=C(c3ccc(C#N)cc3)N(c3ccccc3)C=C2C1=O (stereo not drawn)	u	u	-44%[12.7 µM]	u	-28%	-15%
Cc1c(C(=O)NCC2COc3ccccc3O2)oc2ccc(S(=O)(=O)N3CC(C)CC(C)C3)cc12 (stereo not drawn)	12%	x	-47%[2.33 µM]	-14%	-9%	4%
COc1ccc(OC)c(NC(=O)C2(C)CCN2C(=O)CC2CC2)c1 (stereo not drawn)	x	-1	x	x	1%	x
CCC(C)NCCOCCOc1ccccc1-c1ccccc1 (stereo not drawn)	50µM*	x	13µM*	3.5µM*	-2%	u
CC(=O)c1cccc(NC(=O)CSc2nc3ccccc3nc2Cc2ccc(F)cc2)c1	-1%	x	4%[59 µM]	-18%	x	18%[57 µM]
COc1cc(CCC(=O)NCc2ccc3c(c2)CCN3C(=O)c2cccc(C)c2)cc(OC)c1OC	-5%	x	5%[59 µM]	-13%	x	22%
O=c1cc(CN2CCN(c3ccccc3F)CC2)c2cc(O)c(-c3ccccc3)cc2o1	1%	-16	-12%	89µM*	u	-12%
O=c1oc2c3c4c(cc2s1)CCCN4CCC3	56µM*	x	7.9µM*	18µM*	27µM*	u
C=CCNCCOCCOc1ccccc1-c1ccccc1	79µM*	1	x	50µM*	-8%	-26%
CCCN1CCCc2ccccc21	u	x	22µM*	-35%	-2%	12%
CCCNC(=O)C[C@H]1C[C@H]2c3cc(NC(=O)Nc4ccc(F)cc4)ccc3O[C@H]2[C@@H](CO)O1	x	1	x	x	-8%	x
Clc1ccc(Cl)c(OCCCCNCc2ccccc2)c1	u	6	u	1.3µM*	-4%	u
O=C(CSc1nnc2c(n1)[nH]c1ccccc12)NCc1ccco1	u	u	10µM*	-29%	30µM*	19%
Fc1ccc(C2=CC(c3ccco3)n3ncnc3N2)cc1 (stereo not drawn)	u	9	u	-33%	-26%	21%
COc1ccc(-c2ccc3c(N)c(C(=O)c4ccc(OC)c(OC)c4)sc3n2)cc1	-26%	-7	2.8µM*	u	3%	8%
Fc1ccc(CNc2nc3ccc(Cl)cc3n3nnnc23)cc1	-1%	x	4%[59 µM]	-12%	x	6%
COc1ccc(S(=O)(=O)N2CCC(c3nnc(-c4ccccc4C)o3)CC2)c(OC)c1	-19%	x	8.9µM*	-13%	x	33%
CCN(CC)C(=O)c1cccc(-c2csc(C(C)(O)c3cccc(F)c3)n2)c1 (stereo not drawn)	x	-2	x	x	-1%	x
COc1ccccc1NC(=S)NNC(=S)Nc1ccc(OC(F)F)cc1	-38%	-25	1µM*	79µM*	24µM*	u
CCOC(=O)c1c(NC(=O)c2c(C(=O)O)cccc2[N+](=O)[O-])sc2c1CCCC2	-24%	u	8.9µM*	u	12µM*	u
SMILES	BAZ2B inh	PI5P4K alpha inh	G9a inh	JMJD2A Tudor inh	PLK1 PBD block	HP1b binding inh
Cc1ccc2c(=O)cc(C(=O)Nc3ccc(S(=O)(=O)N4CCCCCC4)cc3)oc2c1	1%	x	1%[59 µM]	-14%	x	8%
Cc1nc2ccc(NC(=O)c3ccc([N+](=O)[O-])cc3)cc2[nH]1	2%	1	x	-21%	-9%	31%
O=C(c1ccc(S(=O)(=O)N2CCOCC2)cc1)N1CCOCC1	-7%	3	19%	-4%	-4%	23%
Cc1cc(C)nc(NC(=O)C2c3ccccc3Oc3ccccc32)n1	-1%	1	50µM*	-1%	-3%	52%
NS(=O)(=O)c1ccc(NC(=O)Nc2ccc(S(N)(=O)=O)cc2)cc1	6%	0	0%	-18%	3%	24%
Cc1ccc(Nc2ccccc2)cc1	14%	0	-13%[59 µM]	-29%	0%	16%
CCn1c(COc2cccc(C)c2)nnc1SCC(=O)NC1CCCC1	-1%	1	5%	u	30µM*	0%
S=C(c1ccc2c(c1)OCO2)N1CCOCC1	-23%	-1	32µM*	3%	u	-6%
CCCS(=O)(=O)c1c(S(=O)(=O)CCC)c2c(C)cccn2c1C(=O)OC	7%[57.1 µM]	x	32µM*	u	u	-16%
CN(C)c1ccc(CNc2nc3ccccc3n2C)cc1	x	-19	x	x	-4%	x
CC(=O)N1CCc2cc(S(=O)(=O)NC(Cc3ccccc3)C(=O)NCc3ccccc3Cl)ccc21 (stereo not drawn)	x	x	u	3%	x	57%
Cc1[nH]n(-c2ccccc2)c(=O)c1N=Nc1ccc2c(c1)OCO2	1.8µM*	-3	3.2µM*	u	-1%	-4%
O=C1CNC(=S)N1CCc1ccc(O)c(O)c1	-1%	-23	10µM*	u	-3%	-1%
O=C1CCc2cc(S(=O)(=O)Nc3cccc(Br)c3)ccc2N1	x	x	x	-16%	x	x
CCOc1ccc(NC(=O)CSc2oc(-c3ccco3)nc2S(=O)(=O)c2ccc(Cl)cc2)cc1	u	x	-34%[59 µM]	-25%	x	69%
